Bcl-xL primary: Bcl-xL (human) inhibition | GST-Bcl-xL / FITC-Bim BH3 peptide fluorescence polarization | inhibition, % at 10.9 µM | Q07817 | actives 0.7% (n = 320,000);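 active = inhibition above the mean of all tested compounds plus 3 SD, cutoff set per campaign, cut at about 30% in these data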;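 also: inhibitors lower millipolarization by displacing the labeled peptide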
Mcl1 Noxa PPI: Mcl-1/Noxa interaction inhibition. Q07820. actives 1.5% (n = 220,000). inhibition, % at 21.7 µM. TR-FRET Mcl-1/Noxa peptide binding, 2 h;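 active = compounds that cut the protein-peptide binding signal by more than 50% relative to plate controls in a single-dose test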;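 also: His-tagged Mcl-1 with rhodamine Noxa BH3 peptide and terbium anti-His antibody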
MCL1 BIM primary: MCL1-BIM-BH3 interaction inhibition (human); GST-MCL1 / FITC-Bim-BH3 fluorescence polarization; actives 0.68% (n = 320,000); inhibition, % at 10.9 µM; Q07820;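 active = inhibition above the mean inhibition of all tested compounds plus 3 SD, set per campaign, cut at about 40% in these data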;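 also: higher means more loss of mP so more displacement of Bim peptide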
GLD-1 RNA inh: GLD-1-TGE RNA interaction inhibition (C. elegans) | Q17339 | purified GLD-1 + fluorescein TGE RNA, fluorescence polarization | inhibition, % at 5.96 µM | actives 0.44% (n = 320,000) | AID 2280;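 active = percent inhibition above a per-plate cutoff, the plate mean of test compounds plus 3 SD, cut at about 30% in these data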
Target sequence (Q17339 whole entry, looked up): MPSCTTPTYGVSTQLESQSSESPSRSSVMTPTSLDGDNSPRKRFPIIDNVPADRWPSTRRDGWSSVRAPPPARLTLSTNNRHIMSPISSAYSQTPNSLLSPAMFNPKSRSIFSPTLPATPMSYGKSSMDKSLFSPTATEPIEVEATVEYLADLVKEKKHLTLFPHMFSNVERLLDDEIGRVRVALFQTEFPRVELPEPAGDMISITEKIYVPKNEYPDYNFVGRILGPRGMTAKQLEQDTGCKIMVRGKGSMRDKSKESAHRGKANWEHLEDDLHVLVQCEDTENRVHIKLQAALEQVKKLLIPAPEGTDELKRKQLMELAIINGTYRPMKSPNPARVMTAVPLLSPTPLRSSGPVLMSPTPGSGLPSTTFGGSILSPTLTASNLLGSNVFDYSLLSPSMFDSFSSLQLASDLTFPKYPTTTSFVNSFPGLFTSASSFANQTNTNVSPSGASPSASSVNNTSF
Bim-Mcl-1: human Bim-Mcl-1 interaction inhibition. inhibition, % at 10 µM. actives 0.1% (n = 190,000). Bead-based flow cytometry, Bim peptide-Mcl-1 binding; in the data active = inhibition above about 40%
Mcl1 Bid PPI: Mcl-1/Bid interaction inhibition. Q07820. inhibition, % at 21.7 µM. actives 0.97% (n = 220,000). TR-FRET Mcl-1/Bid-Dy647 peptide binding, 1536-well. AID 1021;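 active = compounds that cut the binding signal by more than half at the single screening dose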;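 also: His-tagged Mcl-1 with europium anti-His antibody binding Bid BH3 peptide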
Hits are given with their value; – = inactive; · = not tested or not shown. A selection: hits, their analogues and other compounds. The true share with any hit is near 2.3%.

SMILES | Bcl-xL primary | Mcl1 Noxa PPI | MCL1 BIM primary | GLD-1 RNA inh | Bim-Mcl-1 | Mcl1 Bid PPI
CC(=O)Nc1ccc(-c2csc(NC(C)c3ccccc3)n2)cc1 (stereo unspecified) | – | – | – | – | – | –
COC(=O)C1=C(C)N(Cc2ccco2)C(=O)/C1=C\c1ccc(N(C)C)cc1 | – | 54 | – | – | – | –
CCN(CC)C(=O)C1CCCN(Cc2cccc(F)c2)C1 (stereo unspecified) | – | – | – | – | – | 64.3
COc1cc2cc3c(N)c(C(=O)Nc4sc(C)c(C)c4C#N)sc3nc2cc1OC | – | 98.1 | – | – | – | 66.4
O=C(COC(=O)/C=C/c1ccc(F)cc1)NCc1cccs1 | – | · | – | – | · | ·
Cc1ccccc1N1CCN(C(=O)C2CCC(=O)N(C3CCCC3)C2)CC1 (stereo unspecified) | – | · | – | – | · | ·
O=C(Nc1nn(Cc2ccc(Cl)cc2)cc1Br)c1ccc(COc2ccccc2Cl)o1 | – | – | – | – | – | –
Nc1nc2ncc(C(=O)c3cc(Cl)cc(Cl)c3O)cc2s1 | 32 | – | – | – | · | –
OCCN1CCN(c2ncnc3sc4c(c23)CCCC4)CC1 | – | · | – | – | · | ·
Cn1nc(-c2ccccc2)cc1NS(=O)(=O)c1ccccc1 | – | – | – | – | · | –
O=C1CC(=O)N(CCc2ccccc2)C(=O)N1CCc1ccccc1 | – | – | – | – | – | –
O=C(COC(=O)c1cc[n+]([O-])cc1)Nc1ccccc1Cl | – | – | – | – | – | 87
COc1ccc2c(CC(=O)Nc3ccc(N4CCOCC4)cc3)coc2c1 | – | – | – | – | – | –
CC(=O)N1CCc2c(sc(NC(=O)C3CCN(S(=O)(=O)c4cccs4)CC3)c2C(N)=O)C1 | – | · | – | – | · | ·
O=C(/C=C/c1ccco1)NC(=S)Nc1cccc(-c2nc3ccccc3o2)c1 | – | · | – | – | – | 65
CC(C)CC(NC(N)=O)C(=O)OCC(=O)NC(=O)NC1CCCC1 (stereo unspecified) | – | – | – | – | – | –
COc1ccc(N2CCN(C(=O)CSc3ccccc3)CC2)cc1 | – | – | – | – | – | –
CCOC(=O)c1ccccc1NC(=O)c1ccc2nccnc2c1 | – | 51 | – | – | – | –
O=S(=O)(NCC(c1ccco1)N1CCN(c2ccccc2F)CC1)c1ccc2c(c1)OCCO2 (stereo unspecified) | – | – | – | – | – | –
COc1ccc(NS(=O)(=O)c2cc(NC(=O)c3nn(C)c(=O)c4ccccc34)ccc2OC)cc1 | – | – | – | – | – | –
CCCCc1ccc(CC(=O)Nc2cc(S(=O)(=O)N3CCOCC3)ccc2O)cc1 | – | · | – | – | · | ·
CS(=O)(=O)N1CCN(Cc2ccc(C(F)(F)F)cc2)CC1 | – | – | – | – | – | 52
O=S1(=O)C[C@@H]2N=C(N/N=C/c3ccccc3)S[C@@H]2C1 | – | – | – | – | · | –
O=C(C1CCCN(Cc2ccccc2Br)C1)N1CCCCC1 (stereo unspecified) | – | – | – | – | – | 59
CCOC(=O)Cc1csc(NC(=O)c2csc(C)c2)n1 | – | – | – | – | – | –
SMILES | Bcl-xL primary | Mcl1 Noxa PPI | MCL1 BIM primary | GLD-1 RNA inh | Bim-Mcl-1 | Mcl1 Bid PPI
Cc1ccccc1NC(C)C(=O)N/N=C/c1c[nH]c2ccccc12 (stereo unspecified) | – | – | – | – | – | –
O=C(NC1CCCCC1)C(c1cccs1)N(C(=O)C(F)(F)F)c1ccccc1 (stereo unspecified) | – | – | – | – | – | –
S=c1[nH]nc(-c2cc(-c3ccccc3)n[nH]2)n1/N=C/C(Br)=C/c1ccccc1 | – | 76 | – | – | · | –
CCNc1ccc2c(Cl)cc(=O)oc2c1 | – | – | – | – | – | 97
COc1ccccc1NC(=O)NCCN1CCCCC1 | – | · | – | – | · | ·
CC(C(=O)Nc1cc([N+](=O)[O-])ccc1Cl)N1CCN(c2ccc(O)cc2)CC1 (stereo unspecified) | – | 78 | – | – | – | –
CCN(CC)C(=O)c1sc(NC(=O)c2cc(-c3ccc(C)s3)nc3ccccc23)c(C(=O)OC)c1C | – | 61 | – | – | – | –
Cc1ccccc1-n1c(C)cc(/C=N/Nc2ccc([N+](=O)[O-])cn2)c1C | – | – | – | – | – | –
CN(CC(=O)Nc1ccccc1Cl)C1CCS(=O)(=O)C1 (stereo unspecified) | 36 | · | – | – | · | ·
O=C(CSc1nnc(COc2cccc3cccnc23)o1)N1CCc2ccccc21 | – | – | – | – | – | 84.0
S=C(Nc1ccc2nc(-c3ccccn3)c(-c3ccccn3)nc2c1)N1CCCCC1 | · | – | · | · | – | –
CCCCCc1ccc(-c2cn(Cc3cccc(OC)c3)nn2)cc1 | – | · | – | – | · | ·
COc1ccc(-c2csc(NC(=O)C3CC(=O)N(Cc4ccco4)C3)n2)cc1 (stereo unspecified) | – | – | – | – | – | –
COc1ccc(N(CC(=O)Nc2cccc(SC)c2)S(C)(=O)=O)cc1 | – | – | – | – | – | –
O=C(Nc1ccc2sccc2c1)c1ccc(Cl)s1 | – | – | – | – | – | 82
CNNC(=O)C(=O)NNS(=O)(=O)c1ccccc1 | – | – | – | – | – | 86
Nc1ccc(-c2nc3ccc([N+](=O)[O-])cc3[nH]2)cc1 | – | 51 | – | – | – | –
Cc1occc1C(=O)NNC(=S)NCc1ccc(Cl)cc1 | – | – | – | – | – | –
Cc1ccc(-n2c(=O)c3cc4c(=O)n(-c5ccc(C)c(C)c5)c(=O)c4c(C(=O)c4ccc(C(=O)O)cc4)c3c2=O)cc1C | – | 95 | – | – | · | 102
O=C1CCCN1CC(O)CS(=O)(=O)Cc1ccccc1 (stereo unspecified) | – | · | – | – | · | ·
O=C(CN1CCN(c2ccc(O)cc2)CC1)Nc1cc(S(=O)(=O)N2CCCC2)ccc1Cl | – | 57 | – | – | – | –
CCCCN1C(=O)N(C)C2C1N(C)C(=O)N2CCCC (stereo unspecified) | – | 62.9 | – | – | · | –
CCOc1ccc(N2C(=O)/C(=C\c3ccc(OC)c(O)c3)S(=O)(=O)C2c2cccc([N+](=O)[O-])c2)cc1 (stereo unspecified) | – | – | – | – | – | –
CCOc1ccc(C2C3=C(CCCC3=O)Nc3ccc4ncccc4c32)cc1 (stereo unspecified) | – | – | – | – | · | –
c1ccc2c(c1)nnn2-c1ncnc2sc3c(c12)CCCC3 | – | – | – | – | – | 80
NC(=O)C1CCN(C(=O)c2ccc(Oc3ccccc3)cc2)CC1 | – | – | – | – | – | –
CCN(CC)CCCOc1ccc(Cl)c(Cl)c1 | 36 | – | – | – | – | –
O=C1CC(c2ccccc2)c2ccccc21 (stereo unspecified) | – | – | – | – | – | –
CC(C)c1ccc(NC(=O)Cn2ncn3c(cc4ccccc43)c2=O)cc1 | – | · | – | – | · | ·

Screening data deposited in PubChem BioAssay by several laboratories.
